# Assay results from ChEMBL document CHEMBL1201862, “PubChem BioAssay data set” (2004).
# Among all 57,000 sequences or so, about 4,300 (7.5%) were called active. No stated cut-off is given here; in the data, active = GI50 up to about 1.1 µM and inactive = higher. A selection follows. Potency and affinity values are given separately.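 Interpolation was linear, between the two tested concentrations surrounding the appropriate level; five concentrations were tested over 48 hours in 96-well plates. The concentration for 50% growth inhibition is given as GI50.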
# System: HT-29
# Assay: NCI tumour cell line growth inhibition, 48 h
row,Substance,GI50 [µM]
1,"cis-Bis[[(trimethylsilyl)methyl]amino]tetrachloroplatinum(IV), CHEMBL2146191",4.11
2,"[Bis(aminomethyl)pentamethylenesilane]tetrachloropaltinum(IV), CHEMBL2146204",1.57
3,"[Bis(aminomethyl)tetramethylenesilane]tetrachloropaltinum(IV), CHEMBL2146189",4.9
4,"[Bis(aminomethyl)pentamethylenesilane]dichloropaltinum(II), CHEMBL2146202",3.19
5,"CISPLATIN, CHEMBL11359",7.93
6,"[Bis(aminomethyl)dimethylsilane]dichloroplatinum (II), CHEMBL2146201",18.1
7,"[Bis(aminomethyl)dimethylsilane]tetrachloroplatinum(IV), CHEMBL2146190",5.28
8,"[Bis(aminomethyl)ethylmethylsilane]tetrachloroplatinum(IV), CHEMBL2146192",1.57
9,"mu-(1,7-nanodiamine-N,N')bis-(cis-aminedichloroplatimum (II)), CHEMBL2146215",42.7
10,"[Bis(aminomethyl)tetramethylenesilane]dichloropaltinum(II), CHEMBL2146205",16.2
11,"[Bis(aminomethyl)diethylsilane]tetrachloroplatinum(IV), CHEMBL2146203",2.06
